Measured values reported in the supplement of paper PMC10515830.
Counter-ions that a name gives are not always drawn.

Tested on: Danio rerio larvae (5 dpf)
Experiment: difference in habituation to acoustic stimuli vs DMSO (percentage points); higher = more habituation than DMSO
Settings: 10 µM; exposure time 6 h
In short: (§1)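 In 96-well plates, 48 wild-type zebrafish larvae aged 5 dpf per compound received 100 µL egg water with library compound at 10 µM final for 6 h. Three hours into this, a 3-h programme of moving lines and 100 ms, 400Hz tones ran at 28.5 ℃ while plates were photographed every 6 s. Z-LaP Tracker scored the behaviours, and each is given as the compound mean minus the vehicle control mean in percentage points.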

| Structure (SMILES) | difference in habituation to acoustic stimuli |
| --- | --- |
| CC(C)c1nc(CN(C)C(=O)N[C@H](C(=O)N[C@@H](Cc2ccccc2)C[C@H](O)[C@H](Cc2ccccc2)NC(=O)OCc2cncs2)C(C)C)cs1 [Ritonavir] | 6.79 |
| NC(=O)N[C@@H](CCC(=O)O)C(=O)O [N-Carbamyl-L-Glutamic Acid] | 3.65 |
| N=C(N)NC(=O)c1nc(Cl)c(N)nc1N [Amiloride (hydrochloride) (hydrate)] | 2.2 |
| Cc1c(OCC(F)(F)F)ccnc1C[S+]([O-])c1nc2ccccc2[nH]1 (stereo unspecified) [Lansoprazole] | -2.95 |
| NNC(=O)c1ccncc1 [Isoniazid] | -2.52 |
| C[C@@H]1O[C@@H]1P(=O)(O)O [Fosfomycin Trometamol] | -4.72 |
| N#Cc1ccc(C(c2ccc(C#N)cc2)n2cncn2)cc1 [Letrozole] | -3.28 |
| Nc1nc(-n2cc(C(=O)O)c(=O)c3cc(F)c(N4CC(O)C4)c(Cl)c32)c(F)cc1F [Delafloxacin] | 7.81 |

Tested on: Danio rerio larvae (5 dpf)
Experiment: difference in combined optomotor response to red, green and blue moving lines vs DMSO (percentage points); higher = stronger optomotor response than DMSO
Settings: 10 µM; exposure time 6 h
In short: as §1

| Structure (SMILES) | difference |
| --- | --- |
| Cc1nc2n(c(=O)c1CCN1CCC(c3noc4cc(F)ccc34)CC1)CCCC2 [Risperidone] | -1.6 |
| CC(C)c1c(C(=O)Nc2ccccc2)c(-c2ccccc2)c(-c2ccc(F)cc2)n1CC[C@@H](O)C[C@@H](O)CC(=O)O [Atorvastatin (calcium salt hydrate)] | -0.114 |
| N=C(N)NCCC[C@@H](NC(=O)[C@@H]1CCCN1C(=O)[C@@H]1CSSCCC(=O)N[C@@H](Cc2ccc(O)cc2)C(=O)N[C@@H](Cc2ccccc2)C(=O)N[C@@H](CCC(N)=O)C(=O)N[C@@H](CC(N)=O)C(=O)N1)C(=O)NCC(N)=O [Desmopressin (trifluoroacetate salt)] | 5.42 |
| CC(=O)OCC(CCn1cnc2cnc(N)nc21)COC(C)=O [Famciclovir] | 4.52 |
| COC(=O)/C=C/C(=O)OC [Dimethyl fumarate] | 12 |
| CC(C)OC(=O)[C@H](C)N[P@](=O)(OC[C@H]1O[C@@H](n2ccc(=O)[nH]c2=O)[C@](C)(F)[C@@H]1O)Oc1ccccc1 | 6.56 |
| CCN(CC)C(=O)[C@@]1(c2ccccc2)C[C@H]1CN [Levomilnacipran (hydrochloride)] | -14.2 |
| Cc1ccc(N(CC2=NCCN2)c2cccc(O)c2)cc1 [Phentolamine (mesylate)] | -2.55 |
| COc1ccc(C[C@@H](C)NC[C@H](O)c2ccc(O)c(NC=O)c2)cc1 [Arformoterol (tartrate)] | -2.14 |
| COC(=O)[C@H]1[C@H]2C[C@@H]3c4[nH]c5cc(OC)ccc5c4CCN3C[C@H]2C[C@@H](OC(=O)c2cc(OC)c(OC)c(OC)c2)[C@@H]1OC [Reserpine] | -10.4 |
| CO[C@H]1/C=C/O[C@@]2(C)Oc3c(C)c(O)c4c(O)c(c(/C=N/N5CCN(C6CCCC6)CC5)c(O)c4c3C2=O)NC(=O)/C(C)=C\C=C\[C@H](C)[C@H](O)[C@@H](C)[C@@H](O)[C@@H](C)[C@H](OC(C)=O)[C@@H]1C [Rifapentine] | 6.78 |
| CN(C)CCOC(C)(c1ccccc1)c1ccccn1 (stereo unspecified) [Doxylamine (succinate)] | 9.42 |
| CC1=NN(c2ccc(C)c(C)c2)C(=O)/C1=N\Nc1cccc(-c2cccc(C(=O)O)c2)c1O [Eltrombopag] | -0.694 |
| CN1C(CCl)Nc2cc(Cl)c(S(N)(=O)=O)cc2S1(=O)=O (stereo unspecified) [Methyclothiazide] | -1.76 |
| Nc1ccc(O)c(C(=O)O)c1 [5-Aminosalicylic Acid] | -0.0944 |
| CCOc1cc(CC(=O)N[C@@H](CC(C)C)c2ccccc2N2CCCCC2)ccc1C(=O)O [Repaglinide] | 1.85 |
| COc1ccc(Cl)cc1C(=O)NCCc1ccc(S(=O)(=O)NC(=O)NC2CCCCC2)cc1 [Glyburide (potassium salt)] | 7.83 |
| C#Cc1cccc(Nc2ncnc3cc(OCCOC)c(OCCOC)cc23)c1 [Erlotinib] | -4.8 |
| CCCc1c2oc(C(=O)O)cc(=O)c2cc2c(=O)cc(C(=O)O)n(CC)c12 [Nedocromil (sodium salt)] | -2.49 |

| Structure (SMILES) | difference |
| --- | --- |
| NCc1ccc(S(N)(=O)=O)cc1 [Mafenide] | 0.998 |
| C[C@H]1O[C@H](O[C@H]2[C@H](O)[C@@H](O)[C@@H](O[C@H]3[C@H](O)[C@@H](O)C(O)O[C@@H]3CO)O[C@@H]2CO)[C@H](O)[C@@H](O)[C@@H]1N[C@H]1C=C(CO)[C@@H](O)[C@H](O)[C@H]1O (stereo partly specified) [Acarbose] | 4.03 |
| NC1=NCC2c3ccccc3Cc3ccccc3N12 (stereo unspecified) [Epinastine (hydrochloride)] | 7.56 |
| CCCc1nc2c(C)cc(-c3nc4ccccc4n3C)cc2n1Cc1ccc(-c2ccccc2C(=O)O)cc1 [Telmisartan] | -8.32 |
| COc1ccc(-n2nc(C(N)=O)c3c2C(=O)N(c2ccc(N4CCCCC4=O)cc2)CC3)cc1 [Apixaban] | 10.4 |
| Cc1c(O)c(=O)ccn1C [Deferiprone] | 10.8 |
| Nc1nc(Cl)nc2c1ncn2[C@H]1C[C@H](O)[C@@H](CO)O1 [Cladribine] | 8.45 |
| CC(=O)CC(c1ccccc1)c1c(O)c2ccccc2oc1=O (racemic) [(±)-Warfarin] | -1.34 |
| Nc1nc(O)c2ncn(CCC(CO)CO)c2n1 [Penciclovir] | 11.3 |
| CCCNC(C)C(=O)Nc1c(C)csc1C(=O)OC (stereo unspecified) [Articaine (hydrochloride)] | -0.0299 |
| COC(=O)C1=C(C)NC(C)=C(C(=O)OCC(C)C)C1c1ccccc1[N+](=O)[O-] (stereo unspecified) [Nisoldipine] | -16.9 |
| CC(C)c1nc(CN(C)C(=O)N[C@H](C(=O)N[C@@H](Cc2ccccc2)C[C@H](O)[C@H](Cc2ccccc2)NC(=O)OCc2cncs2)C(C)C)cs1 [Ritonavir] | 1.78 |
| NC(=O)N[C@@H](CCC(=O)O)C(=O)O [N-Carbamyl-L-Glutamic Acid] | 8.31 |
| N=C(N)NC(=O)c1nc(Cl)c(N)nc1N [Amiloride (hydrochloride) (hydrate)] | 2.45 |
| Cc1c(OCC(F)(F)F)ccnc1C[S+]([O-])c1nc2ccccc2[nH]1 (stereo unspecified) [Lansoprazole] | 6.61 |
| NNC(=O)c1ccncc1 [Isoniazid] | 6.66 |
| C[C@@H]1O[C@@H]1P(=O)(O)O [Fosfomycin Trometamol] | -4.51 |
| N#Cc1ccc(C(c2ccc(C#N)cc2)n2cncn2)cc1 [Letrozole] | 0.376 |
| Nc1nc(-n2cc(C(=O)O)c(=O)c3cc(F)c(N4CC(O)C4)c(Cl)c32)c(F)cc1F [Delafloxacin] | 9.67 |
